Source: the supplement of paper PMC8728848
The entries come from a sample that favours the strongest signals as a whole.

Columns and labels:
Experiment in all cases: glycan array binding signal (z-score within array); higher = stronger binding
Details in all cases: glycan notation: IUPAC condensed, linker removed
[1] = target: Fuc(a1-2)Gal(b1-3)GlcNAc(b1-2)Man(a1-3)[Fuc(a1-2)Gal(b1-3)GlcNAc(b1-2)Man(a1-6)]Man(b1-4)GlcNAc(b1-4)GlcNAc
Outline: (§1)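 The Consortium for Functional Glycomics database supplied 3228 glycan arrays, of which those lacking an available protein sequence were dropped. The binding signal, a within-array Z-score, was averaged across arrays of the same protein sequence and across linkers. Negative scores can be read as non-binding.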

[2] = target: Fuc(a1-2)Gal(b1-3)[Fuc(a1-4)]GlcNAc(b1-2)Man(a1-3)[Fuc(a1-2)Gal(b1-3)[Fuc(a1-4)]GlcNAc(b1-2)Man(a1-6)]Man(b1-4)GlcNAc(b1-4)[Fuc(a1-6)]GlcNAc(b1-4)[Fuc(a1-6)]GlcNAc
Outline: as §1

[3] = target: Fuc(a1-2)Gal(b1-4)GlcNAc(b1-2)Man(a1-3)[Fuc(a1-2)Gal(b1-4)GlcNAc(b1-2)Man(a1-6)]Man(b1-4)GlcNAc(b1-4)GlcNAc
Outline: as §1

[4] = target: Fuc(a1-2)Gal(b1-4)[Fuc(a1-3)]GlcNAc(b1-3)GalNAc
Outline: as §1

[5] = target: Fuc(a1-2)[Gal(a1-3)]Gal(b1-3)GalNAc(b1-3)Gal(a1-4)Gal(b1-4)Glc
Outline: as §1

[6] = target: Fuc(a1-2)[Gal(a1-3)]Gal(b1-3)GlcNAc(b1-2)Man(a1-3)[Fuc(a1-2)[Gal(a1-3)]Gal(b1-3)GlcNAc(b1-2)Man(a1-6)]Man(b1-4)GlcNAc(b1-4)[Fuc(a1-6)]GlcNAc
Outline: as §1

[7] = target: Fuc(a1-2)[GalNAc(a1-3)]Gal(b1-3)GalNAc(a1-3)[Fuc(a1-2)]Gal(b1-4)GlcNAc
Outline: as §1

[8] = target: Fuc(a1-2)[GalNAc(a1-3)]Gal(b1-3)GlcNAc(b1-2)Man(a1-3)[Fuc(a1-2)[GalNAc(a1-3)]Gal(b1-3)GlcNAc(b1-2)Man(a1-6)]Man(b1-4)GlcNAc(b1-4)GlcNAc
Outline: as §1

[9] = target: Fuc(a1-2)[GalNAc(a1-3)]Gal(b1-4)GlcNAc(b1-2)Man
Outline: as §1

[10] = target: Fuc(a1-2)[GalNAc(a1-3)]Gal(b1-4)GlcNAc(b1-6)GalNAc
Outline: as §1

[11] = target: Fuc(a1-3)[Gal(b1-4)]GlcNAc(b1-6)GalNAc
Outline: as §1

Fuc(b1-3)GlcNAc = target: Fuc(b1-3)GlcNAc
Outline: as §1

Gal(a1-3)Gal = target: Gal(a1-3)Gal
Outline: as §1

[12] = target: Gal(a1-3)Gal(b1-4)[Fuc(a1-3)]GlcNAc
Outline: as §1

[13] = target: Gal(a1-4)Gal(b1-4)GlcNAc(b1-2)Man(a1-3)[Gal(a1-4)Gal(b1-4)GlcNAc(b1-2)Man(a1-6)]Man(b1-4)GlcNAc(b1-4)GlcNAc
Outline: as §1

[14] = target: Gal(b1-3)GlcNAc(b1-3)Gal(b1-4)GlcNAc(b1-3)Gal(b1-4)GlcNAc(b1-2)[Gal(b1-3)GlcNAc(b1-3)Gal(b1-4)GlcNAc(b1-3)Gal(b1-4)GlcNAc(b1-6)]Man(a1-6)[Gal(b1-3)GlcNAc(b1-3)Gal(b1-4)GlcNAc(b1-3)Gal(b1-4)GlcNAc(b1-2)Man(a1-3)]Man(b1-4)GlcNAc(b1-4)[Fuc(a1-6)]GlcNAc
Outline: as §1

[15] = target: Gal(b1-3)GlcNAc(b1-3)GalNAc
Outline: as §1

[16] = target: Gal(b1-3)[Neu5Ac(a2-6)]GlcNAc(b1-4)Gal(b1-4)Glc
Outline: as §1

Gal(b1-4)Gal = target: Gal(b1-4)Gal
Outline: as §1

[17] = target: Gal(b1-4)GlcNAc(b1-2)Man(a1-3)[Gal(b1-4)GlcNAc(b1-2)Man(a1-6)]Man(b1-4)GlcNAc(b1-4)[Fuc(a1-6)]GlcNAc
Outline: as §1

[18] = target: Gal(b1-4)GlcNAc(b1-2)[Gal(b1-4)GlcNAc(b1-4)]Man(a1-3)[GlcNAc(b1-4)][Gal(b1-4)GlcNAc(b1-2)[Gal(b1-4)GlcNAc(b1-6)]Man(a1-6)]Man(b1-4)GlcNAc(b1-4)GlcNAc
Outline: as §1

[19] = target: Gal(b1-4)GlcNAc(b1-3)Gal(b1-3)GlcNAc
Outline: as §1

[20] = target: Gal(b1-4)GlcNAc(b1-3)Gal(b1-4)GlcNAc(b1-2)Man(a1-3)[Gal(b1-4)GlcNAc(b1-3)Gal(b1-4)GlcNAc(b1-2)Man(a1-6)]Man(b1-4)GlcNAc(b1-4)[Fuc(a1-6)]GlcNAc
Outline: as §1

[21] = target: Gal(b1-4)GlcNAc(b1-3)Gal(b1-4)GlcNAc(b1-2)[Gal(b1-4)GlcNAc(b1-3)Gal(b1-4)GlcNAc(b1-6)]Man(a1-6)[Gal(b1-4)GlcNAc(b1-3)Gal(b1-4)GlcNAc(b1-2)Man(a1-3)]Man(b1-4)GlcNAc(b1-4)GlcNAc
Outline: as §1

[22] = target: Gal(b1-4)GlcNAc(b1-3)Gal(b1-4)GlcNAc(b1-2)[Gal(b1-4)GlcNAc(b1-3)Gal(b1-4)GlcNAc(b1-6)]Man(a1-6)[Gal(b1-4)GlcNAc(b1-3)Gal(b1-4)GlcNAc(b1-2)Man(a1-3)]Man(b1-4)GlcNAc(b1-4)[Fuc(a1-6)]GlcNAc
Outline: as §1

[23] = target: Gal(b1-4)GlcNAc(b1-3)Gal(b1-4)GlcNAc(b1-3)Gal(b1-4)GlcNAc(b1-3)Gal(b1-4)GlcNAc(b1-2)Man(a1-3)[Gal(b1-4)GlcNAc(b1-3)Gal(b1-4)GlcNAc(b1-3)Gal(b1-4)GlcNAc(b1-3)Gal(b1-4)GlcNAc(b1-2)Man(a1-6)]Man(b1-4)GlcNAc(b1-4)GlcNAc
Outline: as §1

[24] = target: Gal(b1-4)GlcNAc(b1-3)[GlcNAc(b1-6)]Gal(b1-4)GlcNAc
Outline: as §1

[25] = target: Gal3S(b1-3)[Fuc(a1-4)]GlcNAc
Outline: as §1

Gal6S(b1-3)GlcNAc6S = target: Gal6S(b1-3)GlcNAc6S
Outline: as §1

Gal6S(b1-4)GlcNAc = target: Gal6S(b1-4)GlcNAc
Outline: as §1

B1: PX14375l-pdi-526-25-526 (Parabacteroides distasonis) (protein)
chain: DEEPKSTLTDVAYYKTQSQMESNVNYLYRTGAIGSYVDFGSAYIGPFASIQEELTGYFSNSYEGQEIVCRYTRELTRQQNTMQLASKMDKVWDDCYRGINVANGAIKHMPEVPMDQATADRLTAEAKFFRAFNYFYLVKTFGAVPFYTDPYELAENMELPRTETSTIYNQIESDLKDAMNVLPEATFAANGHRITKYVAAMTLTDVYMYQHKYAEAAETVRIVVNSNHKLTTNDDLAMNSAFNKLRSTDDLDEAIYAYEYDNQISPSNWLPTYAFDGDASSNGLFGTYAITQKVHGPNDRYLNIYESNDLRRQPNQFYHWTYTNPKTGKVWNSVGNAACCWYYYDEDALLTTGRGTKDWNVYRYAEALLDAAESIAQSTGVTAEAAGYLAQVKARANMEGKTAAEIASSLQSMGKQAFIEECWTERLRELPLEFKMWDMCVRTGMFPNISETTPGQVTYIPLVGAKNASGATIKESDLLWPLSVNEIQRNPSLTQNEGYSAK
[1]
  glycan array binding signal (z-score): -0.052
[2]
  glycan array binding signal (z-score): 0.236
[3]
  glycan array binding signal (z-score): 3.23
[4]
  glycan array binding signal (z-score): 3.32
[5]
  glycan array binding signal (z-score): -0.21
[6]
  glycan array binding signal (z-score): 0.373
[7]
  glycan array binding signal (z-score): -0.255
[8]
  glycan array binding signal (z-score): 2.42
[9]
  glycan array binding signal (z-score): -0.233
[10]
  glycan array binding signal (z-score): -0.22
[11]
  glycan array binding signal (z-score): 2.66
Fuc(b1-3)GlcNAc
  glycan array binding signal (z-score): -0.225
Gal(a1-3)Gal
  glycan array binding signal (z-score): -0.181
[12]
  glycan array binding signal (z-score): -0.3
[13]
  glycan array binding signal (z-score): 1.19
[14]
  glycan array binding signal (z-score): 8.4
[15]
  glycan array binding signal (z-score): -0.323
[16]
  glycan array binding signal (z-score): -0.125
Gal(b1-4)Gal
  glycan array binding signal (z-score): -0.301
[17]
  glycan array binding signal (z-score): 0.272
[18]
  glycan array binding signal (z-score): 3.87
[19]
  glycan array binding signal (z-score): -0.16
[20]
  glycan array binding signal (z-score): 4.03
[21]
  glycan array binding signal (z-score): 4.11
[22]
  glycan array binding signal (z-score): 0.091
[23]
  glycan array binding signal (z-score): 16.7
[24]
  glycan array binding signal (z-score): -0.154
[25]
  glycan array binding signal (z-score): -0.094
Gal6S(b1-3)GlcNAc6S
  glycan array binding signal (z-score): 9.53
Gal6S(b1-4)GlcNAc
  glycan array binding signal (z-score): -0.026
